Some test systems named below: HCT-15 colon; HT29 colon; SNB-75 CNS; SNB-19 CNS; U251 CNS; PC-3 prostate; SK-MEL-5 melanoma; UACC-62 melanoma; LOX IMVI melanoma; SK-MEL-28 melanoma.
Holding throughout (experiment): NCI-60 one-dose screen, 48 h (100 = growth as untreated, 0 = no growth, -100 = all killed)
What all share (details): 10 µM unless noted

“And” between values parts separate entries of the source, which are not always exact repeats. Equal values may be shown once. This is part of a sample that, as a whole, favours compounds with a hit. Of some 83,000 tested, about 20% had one in any assay.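 Growth was measured after 48 h exposure to one concentration of compound in 96-well plates. Values under 10 count as active.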 A number with no mark means an inactive call. The source made the active and inactive calls.

Turning to `CCc1ccccc1-c1nc(CN[C@@H]2C[C@@H]3C[C@H]([C@H]2C)C3(C)C)c(C)o1`, the growth with HCT-15 colon is -71.2% (active); in the assay with HT29 colon it was -73.8% (active); with SNB-75 CNS, -68.1% (active); in the assay on SNB-19 CNS, -81.7% (active); with U251 CNS, -61.9% (active); in the assay with PC-3 prostate, -54.3% (active). Besides, the growth in the assay on SK-MEL-5 melanoma is -94.3% (active); with UACC-62 melanoma it was -88.3% (active); with LOX IMVI melanoma, -94.4% (active); in the assay on SK-MEL-28 melanoma it was -80.3% (active).
Turning to `O=C1Nc2cc(-c3ccc(NS(=O)(=O)c4ccc([N+](=O)[O-])cc4)cc3)ccc2/C1=C/c1ccc[nH]1`, the growth in the assay on HCT-15 colon is 11%; with HT29 colon it was -17.3% (active); in the assay on SNB-75 CNS, 34.1%; with SNB-19 CNS, 31.1%; in the assay on U251 CNS, -62.4% (active); in the assay with PC-3 prostate, 25.7%. Besides, the growth in the assay on SK-MEL-5 melanoma is 24.2%; in the assay on UACC-62 melanoma, 0.956% (active); with LOX IMVI melanoma it was -20.6% (active); with SK-MEL-28 melanoma it was 9.97% (active).
In the case of `COc1ccc2[nH]c(=O)c(CSc3ccccc3Nc3nccc(-c4ccc(Cl)cc4)n3)cc2c1`, the growth in the assay with HCT-15 colon was 25.8%; with HT29 colon it was 17.3%; in the assay on SNB-75 CNS, 23.6%; in the assay on SNB-19 CNS, 56.8%; in the assay on U251 CNS, 37.8%; in the assay with PC-3 prostate, 38.5%. For the same compound, the growth with SK-MEL-5 melanoma was 25.4%; with UACC-62 melanoma, 52.6%; in the assay on LOX IMVI melanoma, 19.4%; with SK-MEL-28 melanoma, 74.1%.
On to `CCOc1ccccc1NC(=O)N/C(N)=N/c1nc2ccccc2s1`, for which the growth is 2.52% (active) in the assay on HCT-15 colon; -48.7% (active) in the assay with HT29 colon; 32.8% with SNB-75 CNS; 14.7% in the assay on SNB-19 CNS; 10.4% in the assay with U251 CNS; 23.3% with PC-3 prostate. The growth is -40.9% (active) in the assay with SK-MEL-5 melanoma, 28.1% with UACC-62 melanoma, 0.997% (active) with LOX IMVI melanoma and 54.3% with SK-MEL-28 melanoma.
Turning to `Cc1cccc(/C=C/c2ccc(NC(=S)NCCCCN(C)C)cc2)c1`, the growth with HCT-15 colon was -99.4% (active); in the assay with HT29 colon, -64.2% (active); in the assay with SNB-75 CNS, -84.4% (active); in the assay with SNB-19 CNS, -84% (active); in the assay on U251 CNS it was -64.8% (active); in the assay with PC-3 prostate, -40.4% (active). For the same compound, the growth in the assay with SK-MEL-5 melanoma is -92.3% (active); in the assay on UACC-62 melanoma, -88.4% (active); in the assay on LOX IMVI melanoma it was -99.1% (active); in the assay with SK-MEL-28 melanoma, -96.5% (active).
As to `O=C1Nc2cc(-c3ccc(NS(=O)(=O)c4ccc(-c5ccccc5)cc4)cc3)ccc2/C1=C/c1ccc[nH]1`, the growth in the assay with HCT-15 colon is 14.6%; with HT29 colon, 0.595% (active); in the assay with SNB-75 CNS, 53.2%; with SNB-19 CNS it was 72.5%; with U251 CNS it was 28.2%; with PC-3 prostate it was 31.1%. Moreover, the growth in the assay with SK-MEL-5 melanoma was 46.2%; in the assay with UACC-62 melanoma, 55%; in the assay with LOX IMVI melanoma, 20.2%; in the assay with SK-MEL-28 melanoma, 52.1%.
Turning to `CCOC(=O)/C(F)=C/C1CC1CCc1ccc(OCC)cc1` (stereo not given), the growth in the assay on HCT-15 colon is 70.6%; with HT29 colon, 58.5%; in the assay with SNB-75 CNS it was 81.3%; with SNB-19 CNS, 95.4%; in the assay with U251 CNS, 104%; in the assay on PC-3 prostate, 85.2%. Also, the growth is 63.7% with SK-MEL-5 melanoma, 87.5% in the assay on UACC-62 melanoma, 97.9% with LOX IMVI melanoma and 110% in the assay with SK-MEL-28 melanoma.
As to `Cn1cc(-c2cc(N)n3nc(-c4c[nH]c5ccccc45)cc3n2)c2ccccc21`, the growth in the assay on HCT-15 colon is -68.5% (active); in the assay on HT29 colon, -68.2% (active); in the assay with SNB-75 CNS it was -46.8% (active); in the assay with SNB-19 CNS, -88.7% (active); in the assay with U251 CNS, -93.1% (active); in the assay with PC-3 prostate, -50.2% (active). For the same compound, the growth was -92.5% (active) in the assay on SK-MEL-5 melanoma, -96.5% (active) in the assay with UACC-62 melanoma, -78.2% (active) in the assay with LOX IMVI melanoma and -98.8% (active) with SK-MEL-28 melanoma.
Regarding `Cc1cc(C(NC(=O)C2CC3(CC(Nc4cccc5c4C(=O)N(C4CCC(=O)NC4=O)C5=O)C3)C2)c2ccc3c(c2)OC(F)(F)O3)c(O)c2ncccc12` (stereo not given), the growth in the assay with HCT-15 colon is 21.1%; in the assay on HT29 colon, 29.1%; in the assay on SNB-75 CNS, 25.1%; in the assay on SNB-19 CNS, 7.79% (active); in the assay with U251 CNS, 7.11% (active); in the assay with PC-3 prostate it was 17.8%. Besides, the growth is -64.5% (active) with SK-MEL-5 melanoma, -41% (active) with UACC-62 melanoma, -4.96% (active) in the assay with LOX IMVI melanoma and 0.772% (active) with SK-MEL-28 melanoma.
In the case of `N#CC1=C(c2cccs2)Nc2c(c(-c3ccccc3)nn2-c2ccccc2)C12C(=O)Nc1ccc(Cl)cc12` (stereo not given), the growth is 10.5% in the assay on HCT-15 colon; 14.4% in the assay with HT29 colon; 36.9% in the assay on SNB-75 CNS; 13.4% with SNB-19 CNS; 16.2% with U251 CNS; 12.8% with PC-3 prostate. Also, the growth with SK-MEL-5 melanoma is 25.1%; in the assay with UACC-62 melanoma, 15.4%; with LOX IMVI melanoma it was 25.8%; with SK-MEL-28 melanoma it was 41.8%.
In the case of `CS(=O)(=O)Nc1cccc(-n2c(COc3ccc(OC(F)(F)F)cc3)nc3ccccc32)c1`, the growth is 94.6% and 105% with HCT-15 colon; 103% and 114% in the assay with HT29 colon; 55.4% and 95.4% with SNB-75 CNS; 93.8% and 101% with SNB-19 CNS; 85% and 101% in the assay on U251 CNS; 70.7% and 103% with PC-3 prostate. For the same compound, the growth with SK-MEL-5 melanoma is 78.8% and 106%; in the assay on UACC-62 melanoma, 72.3% and 107%; in the assay with LOX IMVI melanoma, 83.7% and 110%; in the assay with SK-MEL-28 melanoma, 118% and 133%.
Turning to `COc1ccc2[nH]cc(-c3cc4nc(-c5cn(C)c6ncccc56)cc(N)n4n3)c2c1`, the growth was -25.1% (active) in the assay with HCT-15 colon; -59.1% (active) with HT29 colon; 51.8% with SNB-75 CNS; 26% in the assay with SNB-19 CNS; -42.4% (active) in the assay with U251 CNS; 9.79% (active) with PC-3 prostate. Moreover, the growth in the assay with SK-MEL-5 melanoma is -56.5% (active); in the assay on UACC-62 melanoma it was 85.9%; in the assay with LOX IMVI melanoma, -85.3% (active); in the assay with SK-MEL-28 melanoma it was 82.6%.
For the compound `COc1ccc(N=Nc2c(N)nn3c(-c4ccc([N+](=O)[O-])cc4)ccnc23)cc1`, the growth with HCT-15 colon was 101%; in the assay on HT29 colon, 96.3%; with SNB-75 CNS, 85.4%; in the assay with SNB-19 CNS, 108%; in the assay with U251 CNS, 107%; in the assay with PC-3 prostate, 101%. Further, the growth in the assay with SK-MEL-5 melanoma is 94.2%; in the assay with UACC-62 melanoma, 94.5%; with LOX IMVI melanoma, 99.9%; in the assay with SK-MEL-28 melanoma it was 101%.

For the origin of these results see PubChem BioAssay (NCI).
